Rows were chosen to be rich in hits. Some 1.6% of all compounds tested hit in one or more screens of this group.
FUS yeast rescue: FUS proteinopathy suppression in yeast; S. cerevisiae FUS-expressing, growth rescue, OD600, 24 h; Potency, µM (doses to about 76.6 µM), most hits filed as activators; hit rate 0.24% among 390,000; AID 1347120; also: nearly all actives have a fitted effect of over 55% in size
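Compound concentration series was pinned onto galactose-induced FUS-expressing yeast seeded at OD 0.005. Plates sat 24hr at 30C; absorbance at 600 nm gave growth. DMSO served as background control.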
gsp antagonist: antagonists of gsp mutant (McCune-Albright syndrome); gsp-mutant cells, cAMP HTRF, 30 min; Potency, µM (doses to about 76.9 µM), hits mostly inhibitors; hit rate 0.4% among 340,000; AID 624288; calls by dose curve; cell line not stated here;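 also: intracellular cAMP measured with PDE inhibitor Ro 20-1724 present during compound exposure; nearly all actives have a fitted effect of over 65% in size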
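G418-selected cells were plated in DMEM/10% FBS for 16-24 h at 37C, then treated with compounds plus the PDE inhibitor […] (300 uM solution added) for 30 min at 37C. Intracellular cAMP was measured by HTRF after 30 min lysis at room temperature.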
gsp agonist: activates gsp, the McCune-Albright syndrome mutation | Potency, µM (highest dose often 76.9 µM), hits mostly activators | AID 624287 | hit rate 0.13% among 340,000 | gsp mutant cells, cAMP HTRF, 30 min; active = well fitted activation curve with a large enough effect; inconclusive = small, poorly fitted or top-dose-only effect, or another doubt; inactive = no such curve, though single readings can be large or run the other way; cell line not stated here;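 also: phosphodiesterase inhibitor Ro 20-1724 added with compounds to block cAMP breakdown; nearly all actives have a fitted effect of over 60% in size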
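Cells in DMEM/10% FBS with G418 were pretreated with compounds in DMSO plus […] (300 uM stock) for 30 min at 37C. cAMP was measured by HTRF (cAMP-d2 plus anti-cAMP antibody-K) after 30 min at room temperature.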
Mito fusion yeast: inhibitors of mitochondrial division or activators of mitochondrial fusion; S. cerevisiae fusion-defective mutant growth rescue, CellTiterGlo 48 h; Potency, µM (doses to about 46.1 µM), most hits filed as activators; hit rate 0.23% among 320,000; also: nearly all actives have a fitted effect of over 45% in size
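Yeast fusion mutant, YPEG (non-fermentable carbon), compound, 48 h at 37C non-permissive; CellTiterGlo added, 10 min RT, luminescence read. Rescued growth = division inhibition.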
12-LOX inh: ALOX12 (human) lipoxygenase inhibition; hit rate 1.1% among 580,000; Potency, µM (titrated, usually from 108 µM), usual class: inhibitors; purified 12hLO, xylenol orange hydroperoxide absorbance; AID 1671190; P18054
Target sequence (P18054 whole entry, looked up): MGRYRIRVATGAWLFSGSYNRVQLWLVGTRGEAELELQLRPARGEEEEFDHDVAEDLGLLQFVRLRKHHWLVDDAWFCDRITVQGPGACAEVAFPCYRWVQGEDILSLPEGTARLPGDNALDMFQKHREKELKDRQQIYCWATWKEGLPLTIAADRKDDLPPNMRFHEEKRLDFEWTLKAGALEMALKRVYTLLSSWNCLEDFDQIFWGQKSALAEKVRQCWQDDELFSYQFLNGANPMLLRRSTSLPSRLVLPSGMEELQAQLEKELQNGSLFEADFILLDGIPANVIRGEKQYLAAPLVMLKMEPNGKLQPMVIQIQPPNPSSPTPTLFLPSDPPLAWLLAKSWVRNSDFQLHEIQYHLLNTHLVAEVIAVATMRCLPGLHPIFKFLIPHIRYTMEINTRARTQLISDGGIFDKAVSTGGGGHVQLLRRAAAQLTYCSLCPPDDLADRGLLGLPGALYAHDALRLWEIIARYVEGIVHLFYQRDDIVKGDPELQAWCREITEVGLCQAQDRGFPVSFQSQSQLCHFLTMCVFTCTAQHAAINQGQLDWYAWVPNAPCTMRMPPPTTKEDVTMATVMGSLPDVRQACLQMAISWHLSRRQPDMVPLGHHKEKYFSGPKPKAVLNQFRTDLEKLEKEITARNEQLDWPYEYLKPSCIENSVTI
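Hydroperoxide product was detected by ferrous iron/xylenol orange as the 573 to 405 nm absorbance ratio. Arachidonic acid at 40 uM (final) was turned over for 30 min at room temperature by 150 nM human 12hLO, pH 7.0 Hepes buffer, after 15 min compound preincubation.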
Hits are given with their value; [ ] = another dose, or the depositor's remark. Unless noted, calls follow the shape of the dose curve; as a rule, active = well fitted curve in the direction sought with a large enough effect; inconclusive = small, poorly fitted or top-dose-only effect, or another doubt; inactive = no such curve, though single readings can be large; an effect the other way counts as inactive or inconclusive.

Results for CC(C)=CCCC(C)CC(=O)O (stereo not given) ?
12-LOX inh: inactive

What do the screens show for `CS(=O)(=O)N1CCN(c2ccccc2NC(=S)NC(=O)c2cccs2)CC1`?
FUS yeast rescue: inactive; gsp antagonist: inactive; gsp agonist: inactive[15.4 µM]; Mito fusion yeast: inactive; 12-LOX inh: 35µM

Results for CC1CCCCC1NC(=S)NC(=O)c1cccs1 (stereo not given) ?
FUS yeast rescue: inactive; gsp antagonist: inactive; gsp agonist: inactive; Mito fusion yeast: inactive; 12-LOX inh: 14µM

How did Cc1ccc(/C=N/NC(=O)c2nnn(-c3nonc3N)c2-c2ccc3c(c2)OCO3)s1 do in these assays?
FUS yeast rescue: inactive; gsp antagonist: 39.8µM; gsp agonist: inactive; Mito fusion yeast: inactive; 12-LOX inh: inactive

What do the screens show for `CC(C)NC(=S)N/N=C/C1=CCC2CC1C2(C)C` (stereo not given)?
gsp antagonist: inactive; gsp agonist: inactive; Mito fusion yeast: inactive; 12-LOX inh: 35.5µM

How did Cc1cc(=O)oc2c(C)c(OC(C)C(=O)NC3CC(C)(C)NC(C)(C)C3)ccc12 (stereo not given) do in these assays?
12-LOX inh: inactive

What do the screens show for `Cc1cc(=O)n2nc(N3CCCC3C(=O)Nc3ccccc3C)sc2n1` (stereo not given)?
FUS yeast rescue: inactive; gsp antagonist: inactive; gsp agonist: 13µM; Mito fusion yeast: inactive; 12-LOX inh: inactive

Results for COc1ccc(OC)c(-c2nc(C(=O)NCC3CCCO3)cc3c2[nH]c2ccccc23)c1 (stereo not given) ?
FUS yeast rescue: inactive; gsp antagonist: inconclusive; Mito fusion yeast: inactive; 12-LOX inh: inactive

What do the screens show for `O=C(O)CCc1ccc(-c2ccc(Br)cc2)o1`?
FUS yeast rescue: inactive; gsp antagonist: inactive; gsp agonist: inconclusive; Mito fusion yeast: inactive; 12-LOX inh: 45µM

How did O=C(Nc1cccc(F)c1)C1CC(=O)N(Cc2ccccn2)c2nc3ccccc3n21 (stereo not given) do in these assays?
12-LOX inh: inactive

What do the screens show for `O=C(CSc1nnnn1C1CC1)c1ccc(C2CCCCC2)cc1`?
12-LOX inh: inactive

Results for Nc1nc2ccccc2n1/N=C/c1cccnc1 ?
FUS yeast rescue: inactive; gsp antagonist: inactive; gsp agonist: inactive[15.4 µM]; 12-LOX inh: inactive

Results for CSc1ccc(/C=C2\C(=O)Oc3ccccc32)cc1 ?
12-LOX inh: 31.6µM

What do the screens show for `Cc1ccccc1-c1nnc2sc(NC(=O)c3ccc(F)cc3)nn12`?
12-LOX inh: 32µM

What do the screens show for `Cc1cccc(NC(=S)NNC(=O)COc2ccc(Cl)cc2Cl)c1`?
FUS yeast rescue: inactive; gsp antagonist: inactive; gsp agonist: inactive; Mito fusion yeast: 22µM; 12-LOX inh: inconclusive

Results for CCOC(=O)C1CCCCN1S(=O)(=O)c1ccc2c(c1)CC(C)N2C(=O)C1CCC1 (stereo not given) ?
FUS yeast rescue: 25µM; gsp antagonist: inactive; gsp agonist: inactive; Mito fusion yeast: inactive; 12-LOX inh: inactive

How did COc1cc(C=O)ccc1OCc1ccccc1C#N do in these assays?
12-LOX inh: inactive

What do the screens show for `O=C(CCc1nc2ccccc2s1)N1CCN(c2ccccc2)CC1`?
FUS yeast rescue: inactive; gsp antagonist: inactive; gsp agonist: inactive; Mito fusion yeast: inactive; 12-LOX inh: inactive

What do the screens show for `N#C/C(C(=O)CCl)=C(/c1ccc(F)cc1)N1CCOCC1`?
12-LOX inh: 22µM

How did COC(=O)CSc1nc2sc3c(c2c(=O)n1-c1ccc(OC)cc1)CC(C(C)C)OC3 (stereo not given) do in these assays?
12-LOX inh: inactive

How did CCCOc1ccccc1/C=C1/C(=O)ON=C1C do in these assays?
FUS yeast rescue: inactive; gsp antagonist: inactive; gsp agonist: inactive; Mito fusion yeast: inactive; 12-LOX inh: 40µM

How did CC(=O)c1ccc(NC(=O)CN2CCN(c3ccccc3)CC2)cc1 do in these assays?
FUS yeast rescue: inactive; gsp antagonist: inactive; gsp agonist: inactive; Mito fusion yeast: inactive; 12-LOX inh: 11µM

What do the screens show for `Cc1ccc(C(C)(C)C)cc1S(=O)(=O)Nc1nc2ccccc2nc1Cl`?
FUS yeast rescue: inactive; gsp antagonist: inactive; gsp agonist: inconclusive; Mito fusion yeast: inactive; 12-LOX inh: inconclusive

What do the screens show for `O=[N+]([O-])c1cc(S(=O)(=O)Nc2ccccc2)ccc1Nc1ccccc1`?
FUS yeast rescue: inactive; gsp antagonist: inactive; gsp agonist: inactive; 12-LOX inh: inactive

How did O=C(CCc1ccc(O)cc1)N1CCN(Cc2ccccc2)CC(O)C1 (stereo not given) do in these assays?
12-LOX inh: inactive
